Results filed as inconclusive are left out. Activity calls are given as the source filed them. Rule for the calls, unless noted: active = hit-call score of the fitted dose curve at least 0.9, where 1 is the maximum; inactive = score below 0.9.

The values below come from PubChem BioAssay (EPA / NIEHS).

Read-out in assay [1]: Monokine induced gamma interferon (MIG), CXCL9 (gene 4283)
As to the kind of experiment: BSK_SAg_MIG: BioMAP Diversity Plus: SAg Assay for Monokine induced gamma interferon (MIG) Biomarker Activity (AID 2283092). As to conditions: primary human HUVEC with PBMC; actives raise or lower the signal. In a few lines: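 ELISA readout of MIG/CXCL9; primary human umbilical vein endothelial cells co-cultured with peripheral blood mononuclear cells; 24 h post-dose; gain/loss fit vs DMSO baseline.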

Read-out in assay [2]: Interleukin-8 (IL8), CXCL8 (gene 3576)
Briefly: BSK_SAg_IL8: BioMAP Diversity Plus: SAg Assay for Interleukin-8 (IL8) Biomarker Activity (AID 2283094). As to conditions: primary human HUVEC with PBMC; actives raise or lower the signal. The method, boiled down: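 In this co-culture of human umbilical vein endothelium with peripheral blood mononuclear cells, IL-8 is assayed by ELISA at 24 h. DMSO serves as baseline for bidirectional curve fitting.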

A short description of assay [3]: BSK_SAg_Proliferation: Cell Proliferation Assessment in the BioMAP Diversity Plus: SAg Assay (AID 2283095).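 Note: relative cell number as total protein by SRB absorbance in sub-confluent culture.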 Particulars: primary human HUVEC with PBMC. The method, boiled down:
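Readout is SRB-stained protein (560 nm) in a primary human HUVEC and PBMC co-culture; sub-confluent cultures are read at 96 h. Activity is fitted bidirectionally using DMSO as baseline.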

Assay [4] in a line: BSK_SAg_SRB: Viability Assessment in the BioMAP Diversity Plus: SAg Assay (AID 2283096).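 Note: cells read one day after compound addition; hits may be either gain or loss of signal compared with DMSO.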 As to conditions: primary human HUVEC with PBMC. The method, boiled down:
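Total protein by sulforhodamine B staining, 24 h after dosing, in HUVEC–PBMC co-culture; DMSO-referenced bidirectional fitting.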

Assay [5] can be described thus: BSK_SAg_PBMCCytotoxicity: PBMC Cytotoxicity Assessment in the BioMAP Diversity Plus: SAg Assay (AID 2283093).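 For AC50: PBMC superantigen activated with SEB plus TSST-1 one hour after compound addition.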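 Note: PBMC viability measured as Alamar Blue reduction fluorescence at 546/580 nm; fitted both ways against DMSO so a hit may be loss or gain of signal.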 As to conditions: primary human HUVEC with PBMC. In a few lines:
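Compound added to 75,000 PBMC/well for 1 h; SEB and TSST-1 then added at 20 ng/mL final each; 90 h incubation; Alamar Blue 6 h; read 546/580 nm ex/em. Activity fitted bidirectionally relative to DMSO baseline.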

Assay [6] deals with Cytochrome P450 2C19 (Homo sapiens) (UniProt P33261). As to the kind of experiment: NVS_ADME_hCYP2C19: NovaScreen (NVS) CYP450-related Enzyme Activity (ADME) Assay for human CYP2C19 (AID 2283113; active = hit-call score of the fitted dose curve at least 0.9, where 1 is the maximum;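 for AC50: potency for inhibition seen as loss of fluorescent signal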). The method, boiled down:
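Compounds first screened in duplicate at 10 uM, then confirmed in concentration series. Insect-cell-expressed human CYP2C19 turned over a fluorogenic substrate, and fluorescence was read after 1 h. Inhibition taken as signal loss relative to acetonitrile.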

Assay [7] has as its target human AKT serine/threonine Kinase 1 (AKT1), AKT1 (gene 207) (UniProt P31749). Briefly: NVS_ENZ_hAKT1: NovaScreen (NVS) Enzymatic Assay for human AKT serine/threonine Kinase 1 (AKT1) (AID 2283138; active = hit-call score of the fitted dose curve at least 0.9, where 1 is the maximum). In a few lines:
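Signal loss relative to DMSO, measured by fluorescence after electrophoretic separation of substrate and product, indicates inhibition of recombinant enzyme. Readings at 1 h; screening at 25 uM, follow-up curves up to 50 uM.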

The target of assay [8] is human AKT serine/threonine Kinase 2 (AKT2), AKT2 (gene 208) (UniProt P31751). As to the kind of experiment: NVS_ENZ_hAKT2: NovaScreen (NVS) Enzymatic Assay for human AKT serine/threonine Kinase 2 (AKT2) (AID 2283141; active = hit-call score of the fitted dose curve at least 0.9, where 1 is the maximum). In a few lines:
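Cell-free fluorescence/electrophoretic mobility shift readout of recombinant human AKT2 activity, 1 h after chemical dosing. Duplicate primary screen at 25 uM, then singleton concentration-response up to 50 uM; loss of signal versus DMSO baseline.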

Assay [9] addresses human Caspase 5 (CASP5), CASP5 (gene 838) (UniProt P51878). Briefly: NVS_ENZ_hCASP5: NovaScreen (NVS) Enzymatic Assay for human Caspase 5 (CASP5) (AID 2283137; active = hit-call score of the fitted dose curve at least 0.9, where 1 is the maximum). In a few lines: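 Cell-free protease assay with bacterially expressed CASP5 and a fluorescent substrate, measured at 2 h. Values fitted relative to DMSO as baseline, from concentration-response series topping at 50 uM.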

Assay [10] addresses human Beta-secretase (BACE), BACE1 (gene 23621) (UniProt P56817). Briefly: NVS_ENZ_hBACE: NovaScreen (NVS) Enzymatic Assay for human Beta-secretase (BACE) (AID 2283140; active = hit-call score of the fitted dose curve at least 0.9, where 1 is the maximum;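 note: hits are inhibitors that reduce fluorescent substrate signal versus DMSO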). The method, boiled down:
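Recombinant BACE1 (SF9 extract) incubated with compound and fluorescent substrate, 1 h. Plates carried positive and DMSO negative controls. Initial single dose 25 uM, duplicate; confirmation by concentration series.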

Assay [11] deals with human Acid Phosphatase 1 (ACP1), ACP1 (gene 52) (UniProt P24666). Briefly: NVS_ENZ_hACP1: NovaScreen (NVS) Enzymatic Assay for human Acid Phosphatase 1 (ACP1) (AID 2283136; active = hit-call score of the fitted dose curve at least 0.9, where 1 is the maximum). In a few lines: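 Recombinant enzyme expressed in Sf9 cells, tested cell-free; activity read by fluorescence with electrophoretic mobility shift separation of substrate and product, 1.5 h after dosing. Primary screen in duplicate at 25 uM, actives then run in concentration series; loss of signal versus DMSO.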
human Acid Phosphatase 1 (ACP1), ACP1 (gene 52), sequence (P24666 whole entry, looked up): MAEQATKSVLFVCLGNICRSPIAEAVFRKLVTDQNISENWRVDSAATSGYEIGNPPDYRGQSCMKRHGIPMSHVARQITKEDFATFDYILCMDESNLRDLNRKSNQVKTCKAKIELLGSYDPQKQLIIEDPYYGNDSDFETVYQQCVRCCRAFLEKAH

The target in the next assay is Caspase-3 (Homo sapiens) (UniProt P42574). Briefly: NVS_ENZ_hCASP3: NovaScreen (NVS) Enzymatic Assay for human Caspase 3 (CASP3) (AID 2283139; active = hit-call score of the fitted dose curve at least 0.9, where 1 is the maximum). In a few lines:
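Recombinant human caspase-3 from E. coli with a fluorogenic substrate, read by fluorescence 1 h after dosing. Primary screen in duplicate at 25 uM. Actives (for example ≥30% inhibition) rerun as concentration-response up to 50 uM.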

Assay [12] concerns the target human CYP2D6, CYP2D6 (gene 1565) (UniProt P10635). Briefly: NVS_ADME_hCYP2D6: NovaScreen (NVS) CYP450-related Enzyme Activity (ADME) Assay for human CYP2D6 (AID 2283107; active = hit-call score of the fitted dose curve at least 0.9, where 1 is the maximum). In a few lines:
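Fluorescence readout of recombinant CYP2D6 (insect-cell derived) activity after 1 h incubation with test chemical. Acetonitrile served as baseline, loss-of-signal direction. Single-concentration duplicate screening at 10 uM preceded concentration-response retesting.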

human AKT serine/threonine Kinase 1 (AKT1), AKT1 (gene 207), sequence (P31749 whole entry, looked up): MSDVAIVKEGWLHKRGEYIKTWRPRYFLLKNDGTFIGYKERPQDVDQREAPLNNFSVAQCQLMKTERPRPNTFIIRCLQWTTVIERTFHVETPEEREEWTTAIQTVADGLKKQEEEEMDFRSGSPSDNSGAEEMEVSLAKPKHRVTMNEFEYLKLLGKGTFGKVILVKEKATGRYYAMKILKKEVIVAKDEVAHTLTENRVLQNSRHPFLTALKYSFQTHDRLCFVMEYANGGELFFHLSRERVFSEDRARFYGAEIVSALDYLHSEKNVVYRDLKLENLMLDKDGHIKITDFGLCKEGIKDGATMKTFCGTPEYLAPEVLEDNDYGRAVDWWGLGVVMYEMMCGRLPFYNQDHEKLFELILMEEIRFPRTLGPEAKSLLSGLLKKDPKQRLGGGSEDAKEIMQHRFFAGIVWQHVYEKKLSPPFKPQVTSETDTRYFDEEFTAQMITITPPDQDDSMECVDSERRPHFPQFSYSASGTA
human AKT serine/threonine Kinase 2 (AKT2), AKT2 (gene 208), sequence (P31751 whole entry, looked up): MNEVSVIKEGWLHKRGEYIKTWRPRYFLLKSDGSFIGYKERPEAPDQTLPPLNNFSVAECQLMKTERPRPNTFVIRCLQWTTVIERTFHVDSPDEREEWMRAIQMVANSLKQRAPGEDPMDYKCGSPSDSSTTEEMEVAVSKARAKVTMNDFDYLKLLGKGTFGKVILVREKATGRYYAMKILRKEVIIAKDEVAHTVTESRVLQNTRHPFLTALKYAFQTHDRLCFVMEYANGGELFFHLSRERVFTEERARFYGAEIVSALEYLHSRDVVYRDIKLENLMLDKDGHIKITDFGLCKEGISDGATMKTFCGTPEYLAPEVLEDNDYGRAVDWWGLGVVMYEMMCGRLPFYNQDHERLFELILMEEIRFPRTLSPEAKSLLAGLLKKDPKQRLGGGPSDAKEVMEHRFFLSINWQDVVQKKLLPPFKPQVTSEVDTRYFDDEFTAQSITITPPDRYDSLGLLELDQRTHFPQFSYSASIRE
human Beta-secretase (BACE), BACE1 (gene 23621), sequence (P56817 whole entry, looked up): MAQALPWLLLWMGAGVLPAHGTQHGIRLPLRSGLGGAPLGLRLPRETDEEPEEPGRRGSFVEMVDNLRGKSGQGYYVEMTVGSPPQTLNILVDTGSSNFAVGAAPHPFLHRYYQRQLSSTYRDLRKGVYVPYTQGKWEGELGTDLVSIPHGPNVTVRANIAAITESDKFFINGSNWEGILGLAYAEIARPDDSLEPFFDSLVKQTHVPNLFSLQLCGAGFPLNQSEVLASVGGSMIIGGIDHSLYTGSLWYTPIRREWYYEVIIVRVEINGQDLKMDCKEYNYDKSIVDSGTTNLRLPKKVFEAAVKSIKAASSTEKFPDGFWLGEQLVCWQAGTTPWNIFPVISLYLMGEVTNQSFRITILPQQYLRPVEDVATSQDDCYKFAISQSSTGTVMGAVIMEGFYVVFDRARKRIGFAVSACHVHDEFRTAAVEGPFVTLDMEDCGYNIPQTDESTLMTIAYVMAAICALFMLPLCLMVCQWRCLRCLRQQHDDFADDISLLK
human CYP2D6, CYP2D6 (gene 1565), sequence (P10635 whole entry, looked up): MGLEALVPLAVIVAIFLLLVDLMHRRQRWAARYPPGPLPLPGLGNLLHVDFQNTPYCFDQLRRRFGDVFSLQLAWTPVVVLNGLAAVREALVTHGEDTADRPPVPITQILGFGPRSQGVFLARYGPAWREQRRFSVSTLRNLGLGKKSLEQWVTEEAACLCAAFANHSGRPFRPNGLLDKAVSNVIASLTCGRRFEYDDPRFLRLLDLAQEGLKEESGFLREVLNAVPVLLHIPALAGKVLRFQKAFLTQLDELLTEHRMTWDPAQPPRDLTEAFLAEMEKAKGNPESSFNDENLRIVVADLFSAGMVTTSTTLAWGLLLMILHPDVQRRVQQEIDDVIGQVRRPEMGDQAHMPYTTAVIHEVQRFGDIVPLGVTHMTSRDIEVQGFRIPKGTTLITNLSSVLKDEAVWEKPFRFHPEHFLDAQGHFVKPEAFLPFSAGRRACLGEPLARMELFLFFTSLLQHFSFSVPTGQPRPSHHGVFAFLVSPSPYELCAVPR
Caspase-3 (Homo sapiens), sequence (P42574 whole entry, looked up): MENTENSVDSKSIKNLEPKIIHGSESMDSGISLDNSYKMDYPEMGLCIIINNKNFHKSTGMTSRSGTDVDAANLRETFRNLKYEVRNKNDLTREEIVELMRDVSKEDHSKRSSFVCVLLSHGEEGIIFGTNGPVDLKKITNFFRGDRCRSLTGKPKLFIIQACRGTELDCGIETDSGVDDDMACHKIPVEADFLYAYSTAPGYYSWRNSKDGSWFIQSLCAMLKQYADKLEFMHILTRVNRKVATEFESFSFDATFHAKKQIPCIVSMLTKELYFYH
human Caspase 5 (CASP5), CASP5 (gene 838), sequence (P51878 whole entry, looked up): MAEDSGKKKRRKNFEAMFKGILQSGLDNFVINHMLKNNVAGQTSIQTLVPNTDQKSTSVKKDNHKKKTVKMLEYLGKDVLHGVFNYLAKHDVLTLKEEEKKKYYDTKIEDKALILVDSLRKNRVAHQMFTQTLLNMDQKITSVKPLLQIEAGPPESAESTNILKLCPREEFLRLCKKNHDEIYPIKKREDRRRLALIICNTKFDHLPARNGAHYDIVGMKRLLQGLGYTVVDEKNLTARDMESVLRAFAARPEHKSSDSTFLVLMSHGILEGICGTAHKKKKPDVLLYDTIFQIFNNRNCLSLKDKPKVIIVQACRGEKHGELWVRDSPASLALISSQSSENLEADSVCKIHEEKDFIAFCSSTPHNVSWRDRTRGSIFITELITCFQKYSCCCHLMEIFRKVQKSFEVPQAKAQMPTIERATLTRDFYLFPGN

For the compound `CC(C)c1nnc2ccc(-c3ocnc3-c3cc(F)ccc3F)cn12`, the result in assay [1] and in assay [4] was inactive. Further, the AC50 in assay [2] is 1.27 µM (active); in assay [3], 12.8 µM (active).
Consider `OCc1ccccc1`, for which the result in assay [1], in [2], in assay [3] and in assay [4] was inactive.
As for `NNC(=O)c1ccncc1`, the result in assay [1], in assay [2], in assay [3], in [4] and in [7] was inactive. In addition, the AC50 in assay [5] is 5.14 µM (active); in assay [6], 1.49 µM (active).
As to `CCCCCCCC1CCC(=O)O1` (stereo unspecified), the result in assay [1], in assay [2], in assay [3] and in assay [4] was inactive.
In the case of `O=c1[nH]cnc2c1ncn2[C@H]1CC[C@@H](CO)O1`, the result in assay [1], in assay [5], in assay [2], in assay [3], in [4] and in [7] was inactive. In addition, the compound was called inactive in assay [8].
In the case of `CCCCCCCCCCCCCCCCOS(=O)(=O)O`, the result in [1], in assay [5], in [2], in [3] and in [4] was inactive. In addition, the figures for the AC50 in assay [9] and in assay [10] were 2.18 µM (active) and 1.27 µM (active), respectively.
For the compound `FC(F)(F)COC(OCC(F)(F)F)OCC(F)(F)F`, the result in assay [1], in assay [2], in assay [3] and in [4] was inactive.
For `Cc1ccc(S(=O)(=O)NC(=O)NN2CCCCCC2)cc1`, the outcome in [1], in assay [5], in assay [2], in [3], in [4] and in [8] was inactive.
Take `CCCCCCCCN(C)C`: the result in assay [1], in assay [2], in assay [3] and in assay [4] was inactive.
Consider `CCCCN1C(=O)[C@@H]([C@H](O)C2CCCCC2)NC(=O)C12CCN(Cc1ccc(Oc3ccc(C(=O)O)cc3)cc1)CC2`, for which the outcome in [1], in assay [5], in [2], in [3], in assay [4] and in assay [10] was inactive.
`O=C(O)c1cccc(C(=O)O)c1`: the outcome in assay [1], in [2], in [3] and in assay [4] was inactive.
`NC(=O)N1c2ccccc2C=Cc2ccccc21`: the outcome in [1], in [5], in assay [2], in assay [3], in assay [4] and in [6] was inactive.
Consider `O=C(Cl)C(F)(F)C(F)(F)C(F)(F)C(=O)Cl`, for which the outcome in [1], in [2], in assay [3] and in [4] was inactive.
Turning to `Cc1nc(-c2ccccn2)ncc1C(=O)Nn1cc(C)c2cc(F)ccc21`, the outcome in [1], in assay [5], in [2], in [4], in assay [11] and in assay [8] was inactive. Besides, the AC50 in assay [3] is 20 µM (active).
For `CC(=O)c1ccccc1`, the result in assay [1], in assay [2], in assay [3] and in assay [4] was inactive.
Take `OC[C@H]1O[C@@](CO)(O[C@H]2O[C@H](CO)[C@@H](O)[C@H](O)[C@H]2O)[C@@H](O)[C@@H]1O`: the outcome in assay [1], in [2], in [3] and in [4] was inactive.
On to `CCCCC(CC)C(=O)OCCOCCOCCOC(=O)C(CC)CCCC` (stereo unspecified), for which the result in [1], in [5], in [2], in [4] and in [10] was inactive. Further, in [3], the AC50 was 24.7 µM (active).
As for `CCCCCOC(C)=O`, the outcome in assay [1], in assay [2] and in [4] was inactive. The AC50 in assay [3] is 15.1 µM (active).
`CCCCCCOC(=O)CC(CC(=O)OCCCCCC)(OC(=O)CCC)C(=O)OCCCCCC`: the outcome in assay [1], in assay [2] and in [4] was inactive. Moreover, the AC50 is 4.11 µM (active) in [5], 9.76 µM (active) in assay [3] and 2.71 µM (active) in [6].
Take `C[Si](C)(C)C(F)(F)C(F)(F)C(F)(F)F`: the result in [1], in assay [2], in [3] and in assay [4] was inactive.
On to `O=C(NO)C1(NS(=O)(=O)c2ccc(Oc3ccc(F)cc3)cc2)CCOCC1`, for which the result in assay [1], in [5], in assay [2], in [3], in assay [4] and in assay [6] was inactive.
For `OCCNCCO`, the outcome in assay [1], in assay [2], in assay [3] and in assay [4] was inactive.
For `COCc1nnc(-c2ccc[n+]([O-])c2)n1-c1c(Cl)c(Cl)cc2[nH]c(=O)c(=O)[nH]c12`, the result in assay [1], in assay [5], in [2], in assay [3] and in [4] was inactive. For the same compound, the AC50 in assay [6] is 4.13 µM (active).
Take `O=S(=O)(O)c1ccc(N=Nc2c(O)ccc3cc(S(=O)(=O)O)ccc23)cc1`: the result in assay [1], in assay [5], in assay [2], in [3] and in assay [4] was inactive. Also, in the assay with Caspase-3 (Homo sapiens), the AC50 is 37.7 µM (active).
In the case of `C[C@@H](Oc1ccc(CNC(=O)c2cccnc2Oc2ccc3c(c2)OCO3)c(F)c1)C(=O)O`, the outcome in [1], in assay [2], in assay [3] and in assay [4] was inactive.
With `Cc1ncc([C@@H](CCCCCCc2ccc3c(n2)NCCC3)CC(=O)O)cn1`, the outcome in [1], in [5], in assay [2], in assay [3], in assay [4] and in [11] was inactive. The compound was called inactive in [7].
On to `c1ccc2ncccc2c1`, for which the outcome in assay [1], in [2], in [3] and in [4] was inactive.
As to `O=C(O)[C@H](O)[C@@H](O)C(=O)O`, the result in assay [1], in assay [2], in assay [3] and in assay [4] was inactive.
On to `FC(F)(F)C(F)(F)C(F)(F)C(F)(F)C(F)(F)C(F)(F)I`, for which the outcome in assay [1], in assay [2], in [3] and in assay [4] was inactive.
In the case of `FC(F)=C(F)C(F)(F)C(F)(F)C(F)(F)C(F)(F)C(F)(F)C(F)(F)F`, the outcome in assay [1], in assay [2], in [3] and in [4] was inactive.
Regarding `O=C1CN(N=Cc2ccc([N+](=O)[O-])o2)C(=O)N1`, the outcome in assay [1], in assay [2] and in assay [4] was inactive. Moreover, the results for the AC50 in assay [3] and in [12] were 9.07 µM (active) and 4.5 µM (active), respectively.

By AC50 is commonly meant the concentration at which the activity in the assay is half-maximal.
